Records with an inconclusive call do not appear. Values without a mark were called inactive. Activity calls are given as the source filed them. Calls come from the whole dose curve; as a rule, active = well fitted cell-killing curve with a large enough effect in the repeat runs; inconclusive = weak or mixed curves, or effect the other way; inactive = flat fitted curve, though single readings scatter.
assay: qHTS assay to identify small molecule agonists of the sonic hedgehog signaling (Shh) pathway - cell viability counter screen (AID 1259366); conditions: NIH/3T3 Gli1-Luc viability, CellTiter-Fluor, 24 h; series mostly up to 92.4 µM; note: nearly all actives have a fitted effect of over 50% in size
Excerpt: National Center for Advancing Translational Sciences [NCATS]
NIH Chemical Genomics Center [NCGC]
U.S. Environmental Protection Agency [EPA]
National Institutes of Environmental Health Sciences [NIEHS]
National Toxicology Program [NTP]
U.S. Food and Drug Administration [FDA]
The sonic hedgehog (Shh) pathway is essential for normal embryonic development. Dysregulation of the Shh pathway can cause severe developmental defects in organs. Therefore chemicals that interfere with the pathway are potential developmental toxicants. A cell line designated 3T3Gli1-Luc (DMB/OARSA/CFSAN/FDA, Laurel, MD), a NIH/3T3 derived clone containing stably integrated Gli1-Luc reporter is used to detect chemical interference of the Shh pathway, by changes in the expression of the firefly Luc gene under the control of the Gli1 transcriptional response element. This cell line was used to screen Tox21 libraries for identifying and prioritizing the potential developmental toxicants that interfere Shh pathway. The cytotoxicity of the compounds was tested in parallel by measuring the cell viability using CellTiter-Fluor assay system (Promega, Madison, WI) in the same wells.
Tox21 Assay Protocol Summary:
3T3 Gli1-Luc cells were dispensed at 2,000 per well in 5uL of culture medium into white solid bottom 1536-well plates (Greiner Bio-One, Monroe, NC) using a Multidrop Combi (Thermo Scientific, Waltham, MA) dispenser. The assay plates were incubated at 37 C and 5% CO2 for 4hr, and then 23nL of compounds dissolved in DMSO and positive control were transferred using a Pintool station (Wako, San Diego, CA). The assay plates were incubated at 37C and 5% CO2 for 24hr. For viability read, after 23hr of compound treatment, 1uL of CellTiter-Fluor reagent (Promega Corporation, Madison, WI) was added to each well of the assay plates using Flying Reagent Dispenser (FRD, Aurora Discovery, San Diego, CA) and incubated the assay plates at 37C for 1hr. The fluorescence signal was quantified using a ViewLux plate reader (Perkin Elmer, Shelton, CT).
% is set by controls: 0 for no effect and ±100 for the full control effect.

| Compound | outcome | viability change, negative = cytotoxic |
| --- | --- | --- |
| COc1cc(S(N)(=O)=O)cc(C(=O)O)c1OC | inactive |  |
| CCCCCCCC(=O)N(C)C | inactive |  |
| CC/C=C\CCCCCCCCCCOC(C)=O | inactive |  |
| COC(=O)c1ccc(NC(C)=O)cc1OC | inactive |  |
| CC(CC(=O)Cl)CC(C)(C)C (stereo not given) | inactive |  |
| Cc1ccccc1C#N | inactive |  |
| CC(CN1CC(=O)NC(=O)C1)N1CC(=O)NC(=O)C1 (stereo not given) | inactive |  |
| N=C(N)N1CCc2ccccc2C1 |  | 2.39% [at 8.39 µM] |
| C/C(=N\O)c1ccc(OCC(=O)N2CCCCC2)cc1 | inactive |  |
| CC(C)(C)c1ccc(N)cc1 | inactive |  |
| Nc1cc(S(=O)(=O)O)ccc1O | inactive |  |
| O=C(O)CCCCCCCCCC(=O)O | inactive |  |
| CCOc1ccccc1OCCN[C@H](C)Cc1ccc(OC)c(S(N)(=O)=O)c1 | inactive |  |
| Cc1cc(=O)oc2cc(O[C@@H]3SC[C@@H](O)[C@H](O)[C@H]3O)ccc12 | inactive |  |
| CC(C)(C)c1ccc(C(=O)CCCCl)cc1 | inactive |  |
| CCCCC(O)/C=C(C)/C=C/C=C/C(=O)N1CCCC1=O (stereo not given) | inactive |  |
| CN1C(CCl)Nc2cc(Cl)c(S(N)(=O)=O)cc2S1(=O)=O (stereo not given) | inactive |  |
| NS(=O)(=O)c1cc2c(cc1C(F)(F)F)NCNS2(=O)=O | inactive |  |
| CCN(CC)CC(=O)Oc1ccc(NC(C)=O)cc1 | inactive |  |
| CC(C)(C)OC(=O)c1ccccc1C(=O)O | inactive |  |

| Compound | outcome | viability change, negative = cytotoxic |
| --- | --- | --- |
| CC(C)(C)OC=O | inactive |  |
| CC1=C(O)C(=O)CO1 | inactive |  |
| COCCCOc1cc(C[C@@H](C[C@H](N)[C@@H](O)C[C@H](C(=O)NCC(C)(C)C(N)=O)C(C)C)C(C)C)ccc1OC | inactive |  |
| CC(C)CC(O)Cc1ccccc1 (stereo not given) | inactive |  |
| C[C@]12C=CC(=O)C=C1[C@@H](F)C[C@@H]1[C@@H]2[C@@H](O)C[C@@]2(C)[C@H]1CC[C@]2(O)C(=O)CO | inactive |  |
| C=CCn1cc[n+](C)c1 | inactive |  |
| OCCC(F)(F)C(F)(F)C(F)(F)C(F)(F)C(F)(F)C(F)(F)F | inactive |  |
| CC[N+](C)(CC)CC | inactive |  |
| C=C(C)C(=O)OCCOC1CC2CC1C1C=CCC21 (stereo not given) | inactive |  |
| COC(=O)c1ccccc1Cl | inactive |  |
| CN(C)CCC[C@@]1(c2ccc(F)cc2)OCc2cc(C#N)ccc21 | inactive |  |
| O=S(=O)(O)c1ccc(Cl)cc1 | inactive |  |
| Cc1ccc(O)c(C(=O)c2ccccc2)c1 | inactive |  |
| CCOCCOCCOC(C)=O | inactive |  |
| COC(=O)c1cc(Cl)c(NC(C)=O)cc1OC | inactive |  |
| CO/N=C(\C(=O)O)c1csc(NC(=O)CCl)n1 | inactive |  |
| CCCOc1ccc(C(=O)OCCN(CC)CC)cc1N | inactive |  |
| CC(=O)OCC(=O)[C@@]1(O)CC[C@H]2[C@@H]3CCC4=CC(=O)C=C[C@]4(C)[C@H]3[C@@H](O)C[C@@]21C | inactive |  |
| CCCC(C)C(O)CC (stereo not given) | inactive |  |
| Cc1ccccc1OCC(=O)O | inactive |  |

Reference: PubChem BioAssay (Tox21)
